# Reference: ChEMBL document CHEMBL5606460, “ASAP - DENV-2 NS2B-NS3 protease fluorescence single point” (2024)
# About 110 (5.5%) of roughly 2,000 compounds showed an effect of 50% or more. Only a selection was taken, and strong results are over-represented in it overall.
# Target: Genome polyprotein (dengue virus type 2) (UniProt P29990)
# [1] = Thailand/16681/1984, Concentration 25.0 uM, Number of replicates 1.0
compound,measurement,setting,value
COC1CN(C(=O)c2cc(Cl)ccc2NS(=O)(=O)c2ccc(Oc3ccccc3Cl)cc2)C1,inhibition,"Thailand/16681/1984, Concentration 49.5 uM, Number of replicates 2.0, Standard deviation 0.43340110085934463 %",13.9%
same,inhibition,"Thailand/16681/1984, Concentration 99.01 uM, Number of replicates 2.0, Standard deviation 0.8668022017186893 %",27.6%
same,inhibition,"Thailand/16681/1984, Concentration 198.0 uM, Number of replicates 2.0, Standard deviation 1.1631532151634014 %",43.9%
O=C(c1cc(Cl)ccc1NS(=O)(=O)c1ccc(Oc2ccccc2Cl)cc1)N1CCCC1,inhibition,"Thailand/16681/1984, Concentration 49.5 uM, Number of replicates 2.0, Standard deviation 0.3065647121254482 %",37.4%
same,inhibition,"Thailand/16681/1984, Concentration 99.01 uM, Number of replicates 2.0, Standard deviation 0.3046576515240273 %",55.4%
same,inhibition,"Thailand/16681/1984, Concentration 198.0 uM, Number of replicates 2.0, Standard deviation 0.40716687929743567 %",69%
Cc1nc(C2CCN(C(=O)c3ccn([C@H]4CCCNC4)n3)CC2)n[nH]1,inhibition,"Thailand/16681/1984, Concentration 49.5 uM, Number of replicates 2.0, Standard deviation 0.8219326667939915 %",-4.42%
same,inhibition,"Thailand/16681/1984, Concentration 99.01 uM, Number of replicates 2.0, Standard deviation 0.15240671313806178 %",-3.84%
same,inhibition,"Thailand/16681/1984, Concentration 198.0 uM, Number of replicates 2.0, Standard deviation 2.223365450237249 %",-4.59%
O=Cc1ccc(N2CCC(C(=O)NCCc3cccc(Br)c3)CC2)cc1,inhibition,[1],11.8%
O=Cc1ccc(N2CCC(C(=O)N3CC4C[C@H]5CC3C[C@H](C4)C5)CC2)cc1,inhibition,[1],14.5%
O=Cc1ccc(N2CCC(C(=O)Nc3ccccc3OCC(F)(F)F)CC2)cc1,inhibition,[1],13.4%
Cn1cc(CNC(=O)c2ccccc2[C@@H]2CCCCN2)cn1,inhibition,"Thailand/16681/1984, Concentration 49.5 uM, Number of replicates 2.0, Standard deviation 1.3250088302691205 %",-2.36%
same,inhibition,"Thailand/16681/1984, Concentration 99.01 uM, Number of replicates 2.0, Standard deviation 0.6184423716804828 %",-1.37%
same,inhibition,"Thailand/16681/1984, Concentration 198.0 uM, Number of replicates 2.0, Standard deviation 0.12536703369097324 %",-0.243%
Cc1cn(-c2cc(NC(=O)C3CCN(c4ccc(C=O)cc4)CC3)cc(C(F)(F)F)c2)cn1,inhibition,[1],12.1%
O=Cc1ccc(N2CCC(C(=O)N3CCC(c4nc5ccccc5s4)CC3)CC2)cc1,inhibition,[1],14.3%
Cn1cc(CNC(=O)c2ccccc2CN)cn1,inhibition,"Thailand/16681/1984, Concentration 49.5 uM, Number of replicates 2.0, Standard deviation 4.704758964680012 %",-1.53%
same,inhibition,"Thailand/16681/1984, Concentration 99.01 uM, Number of replicates 2.0, Standard deviation 3.3738585950449482 %",-6.84%
same,inhibition,"Thailand/16681/1984, Concentration 198.0 uM, Number of replicates 2.0, Standard deviation 1.4794083306984744 %",-5.39%
c1cnc2c(CN3CCC(c4c[nH]c5cccnc45)CC3)c[nH]c2c1,inhibition,"Thailand/16681/1984, Concentration 49.5 uM, Number of replicates 2.0, Standard deviation 2.401783006640112 %",-4.14%
same,inhibition,"Thailand/16681/1984, Concentration 99.01 uM, Number of replicates 2.0, Standard deviation 2.691377880268528 %",-3.47%
same,inhibition,"Thailand/16681/1984, Concentration 198.0 uM, Number of replicates 2.0, Standard deviation 2.989922552884535 %",-1.51%
O=Cc1ccc(N2CCC(C(=O)N[C@@H](Cc3ccccc3)c3ccccc3)CC2)cc1,inhibition,[1],4.84%
O=Cc1ccc(N2CCC(C(=O)NC[C@H]3COc4ccccc4O3)CC2)cc1,inhibition,[1],15.5%
C#CCN(Cc1ccccc1Cl)C(=O)C1CCN(c2ccc(C=O)cc2)CC1,inhibition,[1],14.7%
CNC(=O)c1cncnc1NS(=O)(=O)c1ccc(Oc2ccccc2Cl)cc1,inhibition,"Thailand/16681/1984, Concentration 49.5 uM, Number of replicates 2.0, Standard deviation 1.0127526920144583 %",5.46%
same,inhibition,"Thailand/16681/1984, Concentration 99.01 uM, Number of replicates 2.0, Standard deviation 1.3865274661736828 %",5.75%
same,inhibition,"Thailand/16681/1984, Concentration 198.0 uM, Number of replicates 2.0, Standard deviation 1.0625889801550739 %",3.56%
CNC(=O)c1cc(Cl)ncc1NS(=O)(=O)c1ccc(Oc2ccccc2Cl)cc1,inhibition,"Thailand/16681/1984, Concentration 49.5 uM, Number of replicates 2.0, Standard deviation 0.003826975991637689 %",-0.629%
same,inhibition,"Thailand/16681/1984, Concentration 99.01 uM, Number of replicates 2.0, Standard deviation 0.08610681229787821 %",-0.288%
same,inhibition,"Thailand/16681/1984, Concentration 198.0 uM, Number of replicates 2.0, Standard deviation 0.5032468582115982 %",12.6%
CNC(=O)c1cc(C#N)ccc1NS(=O)(=O)c1ccc(Oc2ccccc2Cl)cc1,inhibition,"Thailand/16681/1984, Concentration 49.5 uM, Number of replicates 2.0, Standard deviation 0.4271842721165937 %",49.4%
same,inhibition,"Thailand/16681/1984, Concentration 99.01 uM, Number of replicates 2.0, Standard deviation 0.14972718509713318 %",88.8%
same,inhibition,"Thailand/16681/1984, Concentration 198.0 uM, Number of replicates 2.0, Standard deviation 0.1152868035427591 %",94%
CNC(=O)c1cc(Br)cnc1NS(=O)(=O)c1ccc(Oc2ccccc2Cl)cc1,inhibition,"Thailand/16681/1984, Concentration 49.5 uM, Number of replicates 2.0, Standard deviation 0.1523274770628613 %",20.5%
same,inhibition,"Thailand/16681/1984, Concentration 99.01 uM, Number of replicates 2.0, Standard deviation 0.08785965758059779 %",73.9%
same,inhibition,"Thailand/16681/1984, Concentration 198.0 uM, Number of replicates 2.0, Standard deviation 0.12988512316778045 %",87.2%
CNC(=O)c1nc(Cl)ccc1NS(=O)(=O)c1ccc(Oc2ccccc2Cl)cc1,inhibition,"Thailand/16681/1984, Concentration 49.5 uM, Number of replicates 2.0, Standard deviation 0.5855266102241418 %",6.34%
same,inhibition,"Thailand/16681/1984, Concentration 99.01 uM, Number of replicates 2.0, Standard deviation 0.14494638377684543 %",6.62%
same,inhibition,"Thailand/16681/1984, Concentration 198.0 uM, Number of replicates 2.0, Standard deviation 0.056926230997118174 %",4.4%
CCc1ccc(NS(=O)(=O)c2ccc(Oc3ccccc3Cl)cc2)c(C(=O)NC)c1,inhibition,"Thailand/16681/1984, Concentration 49.5 uM, Number of replicates 2.0, Standard deviation 2.280534278494396 %",20.1%
same,inhibition,"Thailand/16681/1984, Concentration 99.01 uM, Number of replicates 2.0, Standard deviation 1.9533776277108892 %",35.5%
same,inhibition,"Thailand/16681/1984, Concentration 198.0 uM, Number of replicates 2.0, Standard deviation 2.0141203401343657 %",57.1%
CNC(=O)c1cc(Cl)ccc1NS(=O)(=O)c1ccc(C(=O)N2CCOCC2)cc1,inhibition,"Thailand/16681/1984, Concentration 49.5 uM, Number of replicates 2.0, Standard deviation 0.9242131636205312 %",0.016%
same,inhibition,"Thailand/16681/1984, Concentration 99.01 uM, Number of replicates 2.0, Standard deviation 0.5448647637736805 %",0.743%
same,inhibition,"Thailand/16681/1984, Concentration 198.0 uM, Number of replicates 2.0, Standard deviation 0.08706358790592401 %",3.74%
C[C@H]1COCCN1C(=O)c1cc(Cl)ccc1NS(=O)(=O)c1ccc(Oc2ccccc2Cl)cc1,inhibition,"Thailand/16681/1984, Concentration 49.5 uM, Number of replicates 2.0, Standard deviation 1.11087224122176 %",42.6%
same,inhibition,"Thailand/16681/1984, Concentration 99.01 uM, Number of replicates 2.0, Standard deviation 0.41977451897359047 %",79.8%
same,inhibition,"Thailand/16681/1984, Concentration 198.0 uM, Number of replicates 2.0, Standard deviation 0.050716482924917095 %",92.9%
